From PubChem BioAssay AID624330 (Southern Research Specialized Biocontainment Screening …, 2012)
In all, about 340,000 compounds went through this assay and about 2,100 (0.62%) were called active.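 The calls were made as follows: active = first-screen hits whose inhibition reached a set limit at any dose in the follow-up dose series; inconclusive = inhibition above the set first-screen limit but never retested; inactive = the rest.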 Only a sample is shown. Potency and affinity values are given separately.

Molecular target: Rac GTPase-activating protein 1 (Homo sapiens) (UniProt Q9H0H5)
Sequence (Q9H0H5 whole entry, looked up): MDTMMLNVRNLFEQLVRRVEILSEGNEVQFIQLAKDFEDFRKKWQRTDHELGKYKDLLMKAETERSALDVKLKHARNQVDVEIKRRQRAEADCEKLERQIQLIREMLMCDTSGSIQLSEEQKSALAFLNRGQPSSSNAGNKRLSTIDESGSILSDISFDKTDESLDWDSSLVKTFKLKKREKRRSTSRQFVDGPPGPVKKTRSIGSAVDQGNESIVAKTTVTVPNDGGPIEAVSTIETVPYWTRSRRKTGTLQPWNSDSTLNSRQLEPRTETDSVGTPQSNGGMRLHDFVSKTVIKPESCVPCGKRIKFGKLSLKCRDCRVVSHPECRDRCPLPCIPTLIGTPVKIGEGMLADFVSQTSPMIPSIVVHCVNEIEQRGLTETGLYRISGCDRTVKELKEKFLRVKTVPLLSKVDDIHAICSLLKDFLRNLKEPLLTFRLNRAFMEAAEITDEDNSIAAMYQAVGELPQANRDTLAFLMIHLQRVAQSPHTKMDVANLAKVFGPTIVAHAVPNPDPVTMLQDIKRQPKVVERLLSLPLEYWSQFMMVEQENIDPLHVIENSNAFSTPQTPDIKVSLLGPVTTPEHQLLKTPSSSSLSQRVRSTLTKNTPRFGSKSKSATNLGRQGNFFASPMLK
Experiment: blockers of MgcRacGAP-driven Rac1 GTP hydrolysis – biochemical, ADP Hunter fluorescence, primary and confirmatory, confirmation (AID 624330);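 also: fluorescence reports GDP produced by GAP-driven GTP hydrolysis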
Conditions: MgcRacGAP-stimulated Rac1 GTP hydrolysis, at 30 µM, active compounds read high, GST-tagged Rac1 F28L mutant substrate

inhibition, inactive:
CCCOc1cccc(/C=N/NC(=O)c2csc(C)c2C)c1 4.91%
CCOC(=O)N1CCN(CCc2ccccc2)CC1 7.1%
CC(C)[C@H](NC(=O)c1ccc(Cl)cc1)C(=O)Nc1cccc(S(=O)(=O)N2CCOCC2)c1 12.2%
COc1ccc(/C=C2/C(=O)ON=C2c2ccccc2)cc1OC 15.4%
CCOc1cc(/C=C2\C(=O)ON=C2c2ccccc2)ccc1OC 24.3%
COc1ccc(/C=C2\C(=O)ON=C2c2ccccc2)cc1OC 16.1%
CCOc1cc(/C=C2/C(=O)ON=C2C)cc(Br)c1O 29.1%
O=C1ON=C(c2ccccc2)/C1=C/c1ccccc1 5.86%
O=C1ON=C(c2ccccc2)/C1=C/c1ccc(O)cc1 27.7%
CN(C)c1cccc(NC(=O)CCc2ccccc2)c1 2.65%
C[C@H](CO)N1C[C@H](C)[C@H](CN(C)C(=O)CCC(F)(F)F)OCc2cnnn2CCCC1=O 6.43%
C=CCSc1nnc(-c2ccncc2)n1-c1ccc(OCC)cc1 6.74%
CC1CCN(S(=O)(=O)c2ccc(C(=O)NCc3cccnc3)cc2)CC1 -0.6%
C/C(CC(=O)Nc1cccc2c1CCCC2)=N\NC(=O)c1ccccc1N 5.83%
CC(C)(C)CC(=O)Nc1nnc(SCC(=O)NC2CCCC2)s1 4.93%
CC(C)OC(=O)c1c(NC(=O)c2cnn3c2NC(c2ccccc2)CC3C(F)(F)F)sc2c1CCCC2 (centres undefined) 10.2%
CCCCCC(=O)Nc1c2c(nc3ccccc13)CCC2 8.1%
O=C(CCCCCl)Nc1c2c(nc3ccccc13)CCC2 0.44%
Cc1ccccc1C(=O)Nc1c2c(nc3ccccc13)CCCC2 10.8%
O=C(Nc1c2c(nc3ccccc13)CCCC2)c1ccccc1Cl 2.57%
CCN1CCN(c2ccc(NC(=O)c3ccc(OC)c(S(=O)(=O)N4CCCC4)c3)cc2)CC1 4.33%
CC(C)N1CCN(Cc2coc3ccccc3c2=O)CC1CCO (centres undefined) 10.3%
O=C(CSc1nc(=O)n2ccccc2n1)NCCc1ccccc1 4.62%
NC(=O)CC(NC(=O)c1cccc(Br)c1)c1ccc(N2CCN(c3ccccn3)CC2)c([N+](=O)[O-])c1 (centres undefined) 5.09%
COc1ccccc1/C=C/C(=O)c1cc(Br)ccc1OC(=O)c1ccco1 8.54%
CC(C)CC(O)(CC(C)C)C(=O)NNc1ccccc1 11.2%
CCOC(=O)c1nc(Nc2ccccc2)c2ccccc2n1 -2.22%
CCOC(=O)c1nc(Nc2ccc(C)cc2)c2ccccc2n1 4.57%
CCN(CC(=O)Nc1ccccc1OC)C(=O)COc1ccc(C#N)cc1 2.59%
COc1ccccc1CN(C)CC(=O)Nc1ccc(Cl)cc1C(F)(F)F 18.9%
COc1ccc(CN(C)CC(=O)Nc2ccccc2C(F)(F)F)c(OC)c1 24.5%
COc1ccc(CCN=C(N)NS(=O)(=O)c2ccc(F)cc2)cc1OC 7.56%
CCC(=O)NC(=S)Nc1ccc(NC(=O)c2cccnc2)cc1 -1.6%
Cc1cc2ccccc2n2c(SCC(=O)NCc3cccs3)nnc12 -2.11%
C[C@H](CO)N1C[C@H](C)[C@@H](CN(C)S(=O)(=O)c2cccc(C#N)c2)OCc2cn(nn2)CCCC1=O 13.9%
NS(=O)(=O)c1ccc(-c2ccc(/C=C3\C(=O)Nc4cc(Cl)ccc43)o2)cc1 6.45%
NS(=O)(=O)c1ccc(-c2ccc(C=C3C(=O)c4ccccc4C3=O)o2)cc1 2.34%
CSc1ccccc1NC(=O)C1CCCN(S(C)(=O)=O)C1 (centres undefined) -1.03%
C=CCNC(=S)Nc1cccc(NC(=S)NCC=C)c1 6.56%
C=CCNC(=S)Nc1ccc(Cl)cc1 3.44%
CCCCn1c(CCNC(=O)c2cccs2)nc2ccccc21 -1.35%
COc1cccc(/C=N/NC(=O)c2cccc(N3CCCC3=O)c2)c1 4.11%
COc1ccc(O)c(/C=N/NC(=O)c2cccc(N3CCCC3=O)c2)c1 3.65%
COc1ccc(/C=N/NC(=O)c2ccc(N3CCCC3=O)cc2)cc1 7.42%
COc1cccc(/C=N/NC(=O)c2ccc(N3CCCC3=O)cc2)c1 7.68%
CCN(CCO)C(=O)CC1C(=O)NCCN1Cc1c(F)cccc1Cl (centres undefined) 9.19%
CN(Cc1cccc(F)c1)C(=O)CSc1nnc(C2CC2)n1C1CC1 7.8%
CCOc1cc(C(=O)NCC(C)CN(C)C)cc(OCC)c1OCC (centres undefined) 1.39%
Cc1ccc(NS(=O)(=O)c2ccc(C)c(NC(=O)c3ccc(S(=O)(=O)N4CCCCCC4)cc3)c2)c(C)c1 11.6%
COc1ccc(CN2CCN(CC(=O)Nc3ccccc3C(=O)NC3CC3)CC2)cc1F 6.52%
CCCN(CCO)Cc1ccc2ccccc2c1 3.4%
CN(C)C(=O)CCc1ccc2c3c([nH]c2c1)[C@]1(C)[C@@H](C(=O)N2CCCCC2)C[C@H](CC(=O)NCc2cccc(C(F)(F)F)c2)C(=O)N1CC3 4.55%
CCOC(=O)CSC1=NC(=O)/C(=C/c2ccc(Br)cc2)S1 19.4%
CCOC(=O)CSC1=NC(=O)/C(=C/c2ccc(OC)cc2)S1 16.1%
CCN1C[C@@H]2[C@@H]3C(=O)N(Cc4ccccc4)C(=O)[C@@H]3[C@](Cc3ccccc3)(C1=O)N2C(=O)c1ccc(Cl)cc1 6.26%
COc1ccc(C(=O)CC(=O)C(=O)Nc2ccc(OC)c(Cl)c2)cc1 5.32%
CN(C(=O)CCc1nc(-c2ccccc2F)no1)c1ccccc1 -0.78%
N#CC(C#N)=C1C=CC=CN1/C(=C\c1ccco1)C(=O)c1ccccc1 16.7%
N#CC(C#N)=C1C=CC=CN1/C(=C\c1ccco1)C(=O)c1ccc(-c2ccccc2)cc1 15.6%
N#CC(C#N)=C1C=CC=CN1/C(=C\c1ccccc1Cl)C(=O)c1ccccc1 17.8%
COc1ccc(C(=O)/C(=C\c2ccco2)N2C=CC=CC2=C(C#N)C#N)cc1 4.05%
CCCCN(C(=O)c1cc(CN2C(=O)c3ccccc3C2=O)ccc1OC)c1c(N)n(CC(C)C)c(=O)[nH]c1=O 3.78%
O=C(Nc1cccc(Cl)c1Cl)C1CCN(c2ncccn2)CC1 7.84%
CCOC(=O)C(Cc1ccccc1)C(=O)Nc1ccc(NC(=O)C(Cc2ccccc2)C(=O)OCC)cc1 (centres undefined) 4.48%
CCN(CC)c1ccc(NC(=S)NC(=O)C2CCC2)cc1 18%
NC(=O)c1ccc(NC(=O)CSC(=O)c2ccccc2)cc1 8.91%
CCN(CC)c1ccc(/C=N/NC(=O)Nc2ccccc2)cc1 28.4%
CCCCc1ccc(NC(=O)C2CCCC2)cc1 -0.66%
CCOC(=O)C(Cc1ccccc1)C(=O)Nc1cccc(C)c1 (centres undefined) 1.33%
CCN(CC)c1ccc(NC(=O)Nc2ccc(C(C)=O)cc2)cc1 10.2%
CC(=O)c1cccc(NC(=O)CSC(=O)c2ccccc2)c1 7.67%
COC(=O)c1cc(OC)c(OC)cc1NC(=O)CCCCCN1C(=O)CCC1=O 5.93%
COc1ccc(CCC(=O)Nc2ccc(Cn3ccnc3)cc2)cc1 6.46%
Cn1c(CCc2ccccc2)n[nH]c1=S 4.25%
C=CCOCCN(CC)CC 6.71%
CC#CCCCC(=O)Nc1ccccc1C(=O)O 6.9%
CCCn1c(SCCc2ccccc2)nc2c1c(=O)[nH]c(=O)n2C -2.73%
CCN(CC)c1ccc(/C=N/NC(=O)c2ccc(Br)o2)cc1 14.9%
CCOC(=O)c1ccc(NC(=O)COc2ccc(-n3cnnn3)cc2)cc1 11.5%
COC(=O)Cc1ccc(NC(=O)c2ccc(Br)o2)cc1 18.8%
CCOc1ccc(NC(=O)COc2ccc(-n3cnnn3)cc2)cc1 6.31%
COc1cccc(C(=O)NCCS(=O)(=O)N2CCC3(CC2)OCCO3)c1 6.03%
CC(=O)CC(=O)Nc1cccc2c1CCCC2 5.33%
COC(=O)c1cc(CNC(=O)c2ccc(O)c(Cl)c2)ccc1OC 2.78%
COC(=O)c1ccc(NCc2cc(O)ccc2O)cc1O 27%
CNS(=O)(=O)c1ccc(C(=O)NCC(=O)NCC2COc3ccccc3O2)cc1 (centres undefined) 3.68%
O=C(Nc1ccccc1N1CCCC1)C1CCN(S(=O)(=O)c2ccccc2)CC1 2.86%
CC(C)OCCCNC(=O)CN1C(=O)/C(=C/c2ccccc2)Sc2ccccc21 -14.8%
Cc1ccc(-c2cc(C(=O)N(C)Cc3cnn(C)c3C)c3cc(Br)ccc3n2)cc1 7.31%
Cc1ccc(S(=O)(=O)/N=C2\C=C(NS(=O)(=O)c3ccccc3)C(=O)c3ccccc32)cc1 2.77%
Cc1ccc(S(=O)(=O)Nc2ccc(N=Nc3ccc(O)cc3)cc2)cc1 21.7%
O=C1C(Cl)=C(Nc2ccc(O)cc2)C(=O)c2ccccc21 27.1%
O=C1C(O)=C(O)C(=O)c2ccccc21 -6.63%
O[C@H]1C[C@H](c2ccccc2)N(Cc2cccs2)C[C@@H]1n1cc(-c2ccc(F)cc2)nn1 7.08%
